Our source for the inhibition values is PubChem BioAssay AID602429 (Sanford-Burnham Center for Chemical Genomics, 2012).

In all, about 360,000 compounds went through this assay and about 1,200 (0.33%) were called active. This is one part of a sample in which actives are shown more often than they occur. No stated cut-off is given here; in the data, active means inhibition above about 37%; inactive means the rest.

For orientation: inhibition means the change of the read-out against control, counted positive when it falls.

The target in this test is Small ubiquitin-related modifier 1 (Homo sapiens) (UniProt P63165). The test is described as follows: modulators of SUMO1 protein-protein interactions, primary screen, biochemical, uHTS (AID 602429). The note with it: SUMO1 binding to a labelled peptide, TR-FRET, 1 h; at 20 µM; active compounds read high.
Sequence of Small ubiquitin-related modifier 1 (Homo sapiens) (P63165 whole entry, looked up): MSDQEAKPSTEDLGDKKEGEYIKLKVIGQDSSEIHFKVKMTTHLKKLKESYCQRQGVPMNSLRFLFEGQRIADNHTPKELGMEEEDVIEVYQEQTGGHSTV
On to `O=C(Cn1cnc2ccccc21)N/N=C/c1ccco1`, for which the inhibition was -6.39% (inactive).

Regarding `CCCCCc1nnc(NC(=O)c2ccc(=O)n(C)n2)s1`, the inhibition was -5.45% (inactive).

`CC(=O)Nc1ccc(NC(=O)CSc2nnc(C3CC3)n2-c2ccccc2)cc1`: the inhibition is 3.94% (inactive).

Regarding `O=C(Nc1cccnc1)c1cc2cc(Br)ccc2oc1=O`, the inhibition was 79% (active).

`COc1ccc(-c2csc(C(O)c3cccc(Cl)c3)n2)cn1` (centres undefined): the inhibition is -2.47% (inactive).

For the molecule `CCCCn1c(N)c(N(CC(C)C)C(=O)C2CSC3(C)CCC(=O)N23)c(=O)[nH]c1=O` (centres undefined), the inhibition was 2.07% (inactive).

On to `CN(C(=O)CC1C(=O)NCCN1Cc1ccc(F)cc1Cl)C1CCCCC1` (centres undefined), for which the inhibition is -1.34% (inactive).

With `Cc1nc(-c2ccccc2)sc1-c1nnc(C2CC2)o1`, the inhibition was -25.8% (inactive).

In the case of `CCCS(=O)(=O)N1CCC(C(=O)NCCCN(C)Cc2ccccc2)CC1`, the inhibition was 3.93% (inactive).

For `COc1ccc(C(=O)OCC(=O)Nc2ccc3[nH]c(=O)[nH]c3c2)c(OC)c1OC`, the inhibition was 45.3% (active).

Turning to `CCN(CC(=O)N1CCCC1)S(=O)(=O)c1ccc(F)cc1`, the inhibition is 0.769% (inactive).

Regarding `C/C(CC(=O)NC(C)c1ccccc1)=N\NC(N)=S` (centres undefined), the inhibition is -2.76% (inactive).

For `O=C(CCN1C(=O)c2ccncc2C1=O)Nc1ccc2c(c1)OCCO2`, the inhibition is -14.5% (inactive).

For the molecule `CCCn1c(N)c(C(=O)CSc2nc3ccccc3c(=O)n2-c2ccc(OC)cc2)c(=O)[nH]c1=O`, the inhibition was 46.9% (active).

For the molecule `COc1ccc(C)cc1N(CC(=O)NC(C)c1ccccc1)S(C)(=O)=O` (centres undefined), the inhibition is -0.711% (inactive).

As for `COc1ccc(OCc2nnc3n2N=C(c2ccccc2)C(CC(=O)O)S3)cc1` (centres undefined), the inhibition is 10.5% (inactive).

Turning to `C/C=C\C=C\C(=O)N1CC2(CC(c3cccc(NC(=O)/C(C)=C\C)c3)=NO2)C[C@H]1C(N)=O` (some centres undefined), the inhibition is -1.81% (inactive).

On to `O=C(CSc1nc(C2CC2)nc2ccccc12)Nc1cccc(O)c1`, for which the inhibition was 45.7% (active).

With `Cc1ccc(C(=O)O)cc1-c1ccc(/C=C2\SC(=O)N(CC(=O)Nc3ccc4c(c3)OCO4)C2=O)o1`, the inhibition is 106% (active).

As to `COc1ccccc1NC(=O)C1=C(C)Nc2nnnn2C1c1cccc(Br)c1` (centres undefined), the inhibition was 43.5% (active).

Turning to `COC(=O)CNC(=O)c1ccc(OC2CCN(C(=O)C3CC3)CC2)cc1`, the inhibition was -0.596% (inactive).

Regarding `COc1ccc(C)cc1NC(=O)NCCCCc1ccccc1`, the inhibition was 3.9% (inactive).

`O=c1[nH]c2ccccc2s1`: the inhibition is 0.972% (inactive).

As to `CCOC(=O)Cn1c2c(c(-c3ccccc3OC)cc1=O)CCCC2`, the inhibition is -0.83% (inactive).

Take `Oc1ccc(N=Cc2sc3ccccc3c2Cl)cc1`: the inhibition was 43.8% (active).

With `COc1ccccc1CNC(=O)Cn1cc2c(n1)CCCC2`, the inhibition was -1.54% (inactive).

As to `COc1ccc2c(C)c(CCC(=O)NC3CC3)c(=O)oc2c1C`, the inhibition is 1.06% (inactive).

With `CCCCc1nc(SCC(=O)Nc2nnc(C(C)C)s2)n[nH]1`, the inhibition was 4.69% (inactive).

`CCCCCCCCn1c2c(c(=N)c3c1CCC3)CCCC2`: the inhibition was -1.62% (inactive).

In the case of `O=C(Nc1nnc(SCc2c(Cl)cccc2Cl)s1)C1CCCO1` (centres undefined), the inhibition was 4.7% (inactive).

In the case of `COc1ccccc1NC(=O)C1=C(C)Nc2nc3ccccc3n2C1c1cccs1` (centres undefined), the inhibition is -1.24% (inactive).

Take `COc1ccc(S(=O)(=O)N2CCOCC2)c(C)c1C`: the inhibition is 0.744% (inactive).

Consider `CC1(C)CC(=O)C(C=NCc2cccnc2)=C(O)C1`, for which the inhibition is -0.212% (inactive).

As for `CN(C(=O)COC(=O)c1cc(=O)[nH]c2ccccc12)C1CCCCC1`, the inhibition is -17.9% (inactive).

`OC(COc1ccc2c(c1)CCC2)CN1CCN(c2cccc(Cl)c2)CC1` (centres undefined): the inhibition was 0.823% (inactive).

Take `COc1ccc(Cl)cc1NC(=O)CCS(=O)(=O)c1ccc(Br)cc1`: the inhibition is 71% (active).

For the molecule `CCN1C(=NCCc2cccnc2)N[C@@H](c2ccccc2)[C@H](C(=O)OC)[C@H]1C`, the inhibition was -3.87% (inactive).

As to `COc1ccc(NC(=O)CCC(=O)Nc2nnc(C3CCCCC3)s2)cc1`, the inhibition is 44% (active).

`C=CCn1c(=S)[nH]c2scc(-c3ccco3)c2c1=O`: the inhibition is 80.7% (active).

On to `CCN1CCCC1CNC(=O)c1ccc2c(c1)NC(=O)/C(=C\c1ccccc1F)S2` (centres undefined), for which the inhibition was -60.4% (inactive).

Regarding `C#CC(C)(C)NC(=O)c1cnc(-c2ccccc2)nc1-c1ccccc1`, the inhibition is 1.04% (inactive).

Turning to `O=C(COc1coc(CN2CCN(c3ccccc3)CC2)cc1=O)N1CCc2ccccc21`, the inhibition was -4.23% (inactive).

With `CC1CCN(C(=O)COC(=O)c2cc(=O)[nH]c3ccccc23)CC1`, the inhibition is -34.7% (inactive).

Turning to `COc1cc(C2C3C(=O)N(c4ccccc4)C(=O)C3ON2c2ccccc2)ccc1O` (centres undefined), the inhibition was 5.72% (inactive).

As to `CCC(=O)c1ccc(OCC(O)CN2CCN(c3cccc(C(F)(F)F)c3)CC2)cc1` (centres undefined), the inhibition was -0.535% (inactive).

Regarding `COc1ccccc1C(CNC(=O)c1cccc(NS(=O)(=O)c2ccc(Br)cc2)c1)N(C)C` (centres undefined), the inhibition was -3.01% (inactive).

For `COc1ccc(C(=O)N/N=C(\C)CC(=O)Nc2ccc(Cl)cn2)cc1`, the inhibition is -4.09% (inactive).

In the case of `O=C(NC1CCCCC1)c1ccc(CNc2c(N3CCOCC3)c(=O)c2=O)cc1`, the inhibition was -0.641% (inactive).

Consider `Cc1ccc2[nH]c3c(=O)n(Cc4ccccn4)cnc3c2c1`, for which the inhibition is 2.63% (inactive).

Take `CCc1cc2cc(OC)ccc2nc1SCC(=O)Nc1cc(OC)c(OC)cc1C(=O)O`: the inhibition was 4.88% (inactive).

Consider `O=C(O)c1ccccc1OCc1ccccc1Cl`, for which the inhibition is 1.06% (inactive).

In the case of `Cc1c(Cl)cccc1NC(=O)CCC(=O)N/N=C/c1ccco1`, the inhibition is -6.83% (inactive).

Consider `COc1cccc2c1C(=O)c1c(O)c3c(c(O)c1C2=O)CC(O)(C(C)=NNC(=O)c1ccc(Cl)c(Cl)c1)CC3OC1CC(N)C(O)C(C)O1` (centres undefined), for which the inhibition was 111% (active).

As for `COC(=O)c1sccc1NN1C(=O)c2ccccc2C1=O`, the inhibition was -2.44% (inactive).

As for `CC(=O)c1nn(-c2ccccc2)c(=Nc2ccccc2)cc1C`, the inhibition is -14.6% (inactive).

For the molecule `Clc1ccc(-n2nnnc2-c2cnc(-c3ccccn3)nc2-c2cccs2)cc1`, the inhibition is -11.8% (inactive).

Regarding `COc1ccccc1CNS(=O)(=O)c1cc(C(=O)NCc2ccccn2)c(Cl)cc1Cl`, the inhibition is -1.08% (inactive).

In the case of `Cc1cc(C)cc(OCC(=O)Nc2cc(NC(=O)COc3cc(C)cc(C)c3)cc(C(=O)O)c2)c1`, the inhibition was 13.4% (inactive).

Regarding `Cc1nc([N+](=O)[O-])cn1CC(=O)Nc1ccc2c(c1)OCO2`, the inhibition is -6.05% (inactive).
